PubChem BioAssay (NCI)
About 83,000 compounds went through this panel and 20% of them were active in at least one assay; those are over-represented in the sample as a whole.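 Cells were grown in 96-well plates and exposed to the test compound at a single concentration for 48 hours; results are reported as percent growth, with values below 10 considered active.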 A number with no mark means an inactive call. Activity calls are given as the source filed them.

tested on: U251 CNS; experiment: NCI-60 one-dose screen, 48 h (100 = growth as untreated, 0 = no growth, -100 = all killed); settings: 10 µM unless noted

SMILES	growth
CC(C)(C)c1cc(-c2nc3ccc(N4CCN(CCO)CC4)cc3[nH]2)cc(C(C)(C)C)c1O	16%
Clc1ccc(/C=C/c2nc(N3CCOCC3)c3nc(Cl)c(Cl)cc3n2)cc1	103%
CCOC(=O)/C=C\C(=O)NC(N)=O	94%
CCC#CC[C@H]1C/C=C2/C(=O)C=C[C@@H]2C/C=C\CCCC(=O)O1	-11.2% (active)
O=C(Cc1c(F)cccc1Cl)Nc1ccc(S(=O)(=O)Nc2ncccn2)cc1	105%
C=CCc1cc(Cl)cc2c(OC(C)=O)c(C(C)=O)c(-c3ccccc3)nc12	105%
Cc1c(C(=O)NCc2ccccc2)[n+](=O)c2cc(F)ccc2n1[O-]	102%
C=CCOc1cccc(/C=C/C(=O)c2sc(Nc3cccnc3)nc2C)c1	50.7%
COc1ccc(C(=O)c2cc(OC)c(OC)c(OC)c2)cc1/C=C/C(=O)c1ccc2c(c1)OCO2	-19.1% (active)
CCN(CC)S(=O)(=O)c1ccc2[nH]c(=O)cc(C(=O)Nc3ccc(OC)cc3OC)c2c1	108%
O=C(Nc1cc(C(F)(F)F)cc(C(F)(F)F)c1)Nc1ccc(OCc2nnc(-c3ccc(Cl)cc3)o2)c(F)c1	1.55% (active)
O=C1CCCCN1CCCCC#Cc1ccccc1C#Cc1ccccn1	88.9%
COc1ccc2c(c1)C=CC(C#N)N2C(=O)c1ccccc1 (stereo not given)	28.6%
CC1(C)OC2COC3(C(=O)O)OC(C)(C)OC3C2O1 (stereo not given)	102%
COc1cc(C2C=C(C)N=C3SC(C)=NN32)cc(OC)c1OC (stereo not given)	100%
